# Test results: PubChem BioAssay (NCATS)
# A number with no mark means an inactive call. Inconclusive results are not listed. A call without a number means that no potency is given here. Calls of active or inactive are those of the source. Unless noted, calls come from the whole dose curve; as a rule, active = well fitted curve in the direction sought with a large enough effect; inconclusive = small, poorly fitted or top-dose-only effect, or another doubt; inactive = no such curve, though single readings can be large; an effect the other way counts as inactive or inconclusive.
# Columns and labels:
# [1] = AP1 Signaling Pathway (AID 357; active = well fitted curve in either direction with a large enough effect, not every such curve was filed as active;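 note: ME-180 reporter cells stimulated with EGF at its EC50 level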); settings: ME-180 AP-1-bla reporter, EGF-induced, beta-lactamase ratio, 5 h; at 7.69 µM (top of the series) unless noted
# Summary of the method: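 In this screen, ME-180 cells in Opti-MEM with 0.5% dialyzed FBS received EC50 EGF and compound titrations for 5 h. AP-1 reporter beta-lactamase was detected via CCF4 ratio, giving AC50 for positive and negative modulators.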
# [2] = target: Cytochrome P450 1A2 (Homo sapiens) (UniProt P05177); test: p450-cyp1a2 (AID 410; calls by dose curve; note: potency is the fitted concentration of half-maximal effect)
# Summary of the method: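 Inhibition was calculated relative to 57 uM furafylline (full inhibition). The reaction used human CYP1A2 at 20nM with Luciferin-ME at its Km, 100uM, driven by an NADPH-regenerating system for 60 min at room temperature.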
# [3] = NFAT Signaling Pathway (AID 444; active = well fitted curve in either direction with a large enough effect, not every such curve was filed as active;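 note: carbachol stimulus at about its EC50 of 1 µM final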); settings: Jurkat NFAT-bla M1, carbachol, beta-lactamase ratio, 5 h; at 7.69 µM (top of the series) unless noted
# Summary of the method: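 Jurkat cells with NFAT-driven β-lactamase reporter and co-expressed M1 receptor, stimulated with carbachol (final 1 uM, ~EC50), compound titration, 5 h at 37 °C. CCF4 loaded 1 h at RT; 460/530 nm ratio gave %activity and AC50.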
# [4] = Stat Signaling Pathway (AID 446; active = well fitted curve in either direction with a large enough effect, not every such curve was filed as active;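 note: ME-180 cervical cancer cells given 40 pM IL-6 alongside compound; SIE-controlled beta-lactamase reporter measured as 460/530 nm FRET emission ratio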); settings: ME-180 SIE beta-lactamase reporter, IL-6 stimulated, 5 h; at 7.69 µM (top of the series) unless noted
# Summary of the method: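 ME-180 cells carrying a SIE-driven beta-lactamase reporter are stimulated with 40 pM IL-6 for 5 h at 37C in the presence of compound. The 460/530 nm FRET substrate ratio is read after 2.5 h at RT. Data are normalised to 300 pM IL-6 and to 125 nM JAK inhibitor controls.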
# [5] = target: Glucocorticoid receptor (Homo sapiens) (UniProt P04150); test: GR-GFP Redistribution (AID 450;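 active = compounds whose dose series gives a full or clear partial fitted curve of increased nuclear translocation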; note: potency is the fitted concentration of half-maximal effect); settings: U2OS GR-GFP nuclear translocation, laser cytometry, 2 h
# [6] = target: Glucocorticoid receptor (Homo sapiens) (UniProt P04150); test: GR-EFC Redistribution (AID 451; calls by dose curve; note: potency is the fitted concentration of half-maximal effect); settings: CHO-K1 GR-EFC translocation, beta-gal luminescence, 2 h
# Summary of the method: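 CHO-K1 cells expressing nuclear EA and GR-ED fragments of b-gal; compounds titrated up to 46 uM final, 2 h at 37 C. GR nuclear translocation read as complemented b-gal luminescence after 1 h RT detection.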
# [7] = target: Mitogen-activated protein kinase 10 (Mus musculus) (UniProt Q61831); test: JNK3 AlphaScreen Assay (AID 530; active = well fitted curve in either direction with a large enough effect, not every such curve was filed as active;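 note: kinase came from lysate of stimulated human HepG2 cells; signal reports phosphorylation of biotinylated GST-cJun 1-79 at Ser73 with 10 µM ATP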)
# Summary of the method: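 qHTS format: compounds tested as titrations against IL-1beta/TNF-alpha-activated HepG2 lysate JNK3 with biotin-GST-cJun substrate and 10 uM ATP at room temperature. Loss of anti-phospho-cJun AlphaScreen signal indicates inhibition.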
# [8] = target: 3',5'-cyclic-AMP phosphodiesterase 4B (Homo sapiens) (UniProt Q07343); test: qHTS Assay for Inhibitors of PDE-IV (AID 607; active = well fitted activation curve with a large enough effect in the main read-out, with a control signal flat, not every such curve was filed as active)
# Summary of the method: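 HEK293 ACTOne cells with CNG channel (1000/well), endogenous PDE4; membrane potential dye, compounds up to 22.9 uM final. Fluorescence Ex 535/Em 590; RO 20-1724 (100 uM final) as reference.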
# [9] = target: Cytochrome P450 3A4 (Homo sapiens) (UniProt P08684); test: qHTS Assay for Activators of Cytochrome P450 3A4 (AID 885); note: nearly all actives have a fitted effect of over 65% in size
# Summary of the method: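 Human CYP3A4 (20 nM) with Luciferin-PPXE at 25 uM (its KM) in 200 mM KPO4; 10 min compound preincubation, then NADPH regeneration and 60 min reaction at RT. Luciferin read by luminescence; normalized to 57 uM ketoconazole full inhibition.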
# [10] = target: Cytochrome P450 2C19 (Homo sapiens) (UniProt P33261); test: qHTS Assay for Inhibitors and Substrates of Cytochrome P450 2C19 (AID 899); note: potency is the fitted concentration of half-maximal effect; nearly all actives have a fitted effect of over 60% in size
# Summary of the method: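 Signal comes from luciferase acting on luciferin released by CYP2C19-mediated hydroxylation of Luciferin-H EGE, 10uM (KM). Assay mix: 5nM enzyme, 50mM KPO4; 60 min at 37C with NADPH regeneration. Data normalized against 57uM ketoconazole.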
# [11] = target: Dual specificity protein kinase CLK4 (Homo sapiens) (UniProt Q9HAZ1); test: qHTS Assay for Inhibitors of CDC-like Kinase 4 (Kinase-Glo Assay) (AID 1770); note: nearly all actives have a fitted effect of over 65% in size
# Summary of the method: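 Inhibition was judged from remaining ATP, measured by Ultra-Glo luciferase bioluminescence after Clk4 (25 nM) had acted on RS peptide at 1 uM ATP for 4.5 hours, room temperature.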
# [12] = target: Dual specificity protein kinase CLK4 (Homo sapiens) (UniProt Q9HAZ1); test: qHTS Assay for Inhibitors of CDC-like Kinase 4 (ADP-Glo Assay) (AID 1771); note: nearly all actives have a fitted effect of over 70% in size
# Summary of the method: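 Kinase reaction: Clk4 at 25 nM, RS repeat peptide substrate at 100 uM, ATP at 1 uM, 1 hr, room temperature. Product ADP detected as luciferase signal via ADP-Glo.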
# [13] = target: Dual specificity protein kinase CLK4 (Homo sapiens) (UniProt Q9HAZ1); test: qHTS Assay for Inhibitors of CDC-like Kinase 4 (ADP-FP Assay) (AID 1795);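 note: recombinant human CLK4 phosphorylating RS repeat peptide at 1 µM ATP; nearly all actives have a fitted effect of over 60% in size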
# Summary of the method: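 Inhibition of ADP formation by 6.25 nM Clk4 is measured using 1 uM ATP and 100 uM RS repeat peptide over one hour. Produced ADP displaces a fluorescent tracer from antibody, lowering polarization.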
# [14] = target: Ubiquitin carboxyl-terminal hydrolase 1 (Homo sapiens) (UniProt O94782); test: Inhibitors of USP1/UAF1: Pilot qHTS (AID 504865); note: nearly all actives have a fitted effect of over 35% in size; note: potency is the fitted concentration of half-maximal effect;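 for activity change, negative = inhibition: rhodamine fluorescence freed from ubiquitin-rhodamine substrate followed over time; top concentration of the series differs between compounds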
# Summary of the method: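 Kinetic fluorescence assay: 1nM USP1/UAF1, 15 min compound preincubation, then 150nM Ub-Rho; 480/540 nm.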
# [15] = Primary qHTS for small molecule stabilizers of the endoplasmic reticulum resident proteome: Secreted ER Calcium Modulated Protein (SERCaMP) assay (AID 1508630)
# Summary of the method: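 GLuc-SERCaMP-expressing SH-SY5Y cells, pretreated 16 h with compound, are challenged with thapsigargin to empty ER calcium stores; after 4 h, coelenterazine is added directly to the medium and luminescence is imaged.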
# [16] = qHTS Assay for Identification of Small Molecule Agonists for Hypoxia Response Element Signaling Pathway (AID 914; active = well fitted activation curve with a large enough effect in the signal ratio, with a control signal flat, not every such curve was filed as active; the % refers to the signal ratio); settings: ME-180 HRE-bla reporter, beta-lactamase ratio, CoCl2, 17 h; activation: stronger effect = higher value
# Summary of the method: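 ME-180 cells carrying an HRE-driven beta-lactamase reporter were treated with compounds in a titration series plus an EC50 level of CoCl2 for 17 h at 37 degrees Celsius; CCF4 readout as the 460nm/530nm ratio gave AC50 values.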
# [17] = target: Lysosomal acid glucosylceramidase (Homo sapiens) (UniProt P04062); test: Glucocerebrosidase-p2 (AID 348; in the data active = potency below about 10 µM; note: potency is the fitted concentration of half-maximal effect); settings: purified GBA, blue fluorogenic substrate, 40 min
# Summary of the method: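 Compounds titrated from 0.6 nM upwards against 0.2 nM enzyme in pH 5.9 citric acid/KH2PO4, taurocholate, tween-20; blue fluorogenic substrate 80 uM, 40 min room temperature, stopped and read Ex 365/Em 440 for AC50.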
# Chain of Dual specificity protein kinase CLK4 (Homo sapiens) (Q9HAZ1 whole entry, looked up): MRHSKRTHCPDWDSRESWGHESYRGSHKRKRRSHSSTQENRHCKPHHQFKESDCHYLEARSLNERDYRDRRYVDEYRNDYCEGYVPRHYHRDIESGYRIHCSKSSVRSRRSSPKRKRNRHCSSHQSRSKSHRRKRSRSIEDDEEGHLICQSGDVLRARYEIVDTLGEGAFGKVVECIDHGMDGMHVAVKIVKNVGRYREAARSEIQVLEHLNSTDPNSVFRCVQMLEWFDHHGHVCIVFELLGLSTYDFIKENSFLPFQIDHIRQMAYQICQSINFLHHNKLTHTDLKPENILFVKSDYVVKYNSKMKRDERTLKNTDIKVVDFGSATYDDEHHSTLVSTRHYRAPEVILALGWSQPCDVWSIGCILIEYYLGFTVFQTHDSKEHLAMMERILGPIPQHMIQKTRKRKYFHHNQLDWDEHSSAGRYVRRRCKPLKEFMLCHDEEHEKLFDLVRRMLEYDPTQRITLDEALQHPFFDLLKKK
# Chain of Cytochrome P450 1A2 (Homo sapiens) (P05177 whole entry, looked up): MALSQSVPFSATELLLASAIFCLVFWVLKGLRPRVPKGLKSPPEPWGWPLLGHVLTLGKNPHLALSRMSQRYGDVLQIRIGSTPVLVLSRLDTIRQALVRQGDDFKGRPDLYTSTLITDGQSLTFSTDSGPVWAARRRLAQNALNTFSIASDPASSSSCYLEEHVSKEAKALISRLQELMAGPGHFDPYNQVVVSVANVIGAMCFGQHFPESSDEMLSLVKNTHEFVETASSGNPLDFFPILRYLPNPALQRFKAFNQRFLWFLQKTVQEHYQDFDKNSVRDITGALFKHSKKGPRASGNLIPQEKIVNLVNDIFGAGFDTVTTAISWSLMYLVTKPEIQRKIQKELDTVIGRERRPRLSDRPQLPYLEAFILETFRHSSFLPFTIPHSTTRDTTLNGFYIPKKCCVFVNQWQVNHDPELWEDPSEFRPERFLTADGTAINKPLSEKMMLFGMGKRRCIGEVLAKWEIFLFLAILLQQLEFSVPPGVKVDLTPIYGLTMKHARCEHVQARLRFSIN
# Chain of Glucocorticoid receptor (Homo sapiens) (P04150 whole entry, looked up, the tested form may be a part): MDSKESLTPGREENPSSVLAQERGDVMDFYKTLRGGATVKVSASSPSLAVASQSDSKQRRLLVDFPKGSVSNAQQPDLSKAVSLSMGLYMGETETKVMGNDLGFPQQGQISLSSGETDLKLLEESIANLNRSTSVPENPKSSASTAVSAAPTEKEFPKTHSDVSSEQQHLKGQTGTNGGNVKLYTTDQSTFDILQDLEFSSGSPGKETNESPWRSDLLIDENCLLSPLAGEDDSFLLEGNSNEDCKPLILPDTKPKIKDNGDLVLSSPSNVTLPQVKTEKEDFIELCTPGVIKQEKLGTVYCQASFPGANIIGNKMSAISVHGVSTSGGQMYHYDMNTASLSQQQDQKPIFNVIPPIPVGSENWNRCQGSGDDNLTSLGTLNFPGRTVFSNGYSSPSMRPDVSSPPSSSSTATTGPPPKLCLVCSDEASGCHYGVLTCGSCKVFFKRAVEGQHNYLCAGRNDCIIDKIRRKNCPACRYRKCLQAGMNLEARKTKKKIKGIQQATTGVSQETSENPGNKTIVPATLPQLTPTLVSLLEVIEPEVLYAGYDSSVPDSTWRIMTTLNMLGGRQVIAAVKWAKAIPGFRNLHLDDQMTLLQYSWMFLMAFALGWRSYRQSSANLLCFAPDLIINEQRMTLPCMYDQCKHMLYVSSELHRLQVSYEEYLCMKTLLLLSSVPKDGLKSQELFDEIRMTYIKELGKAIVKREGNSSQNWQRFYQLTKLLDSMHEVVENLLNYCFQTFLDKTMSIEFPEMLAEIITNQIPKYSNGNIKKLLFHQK
# Chain of Ubiquitin carboxyl-terminal hydrolase 1 (Homo sapiens) (O94782 whole entry, looked up): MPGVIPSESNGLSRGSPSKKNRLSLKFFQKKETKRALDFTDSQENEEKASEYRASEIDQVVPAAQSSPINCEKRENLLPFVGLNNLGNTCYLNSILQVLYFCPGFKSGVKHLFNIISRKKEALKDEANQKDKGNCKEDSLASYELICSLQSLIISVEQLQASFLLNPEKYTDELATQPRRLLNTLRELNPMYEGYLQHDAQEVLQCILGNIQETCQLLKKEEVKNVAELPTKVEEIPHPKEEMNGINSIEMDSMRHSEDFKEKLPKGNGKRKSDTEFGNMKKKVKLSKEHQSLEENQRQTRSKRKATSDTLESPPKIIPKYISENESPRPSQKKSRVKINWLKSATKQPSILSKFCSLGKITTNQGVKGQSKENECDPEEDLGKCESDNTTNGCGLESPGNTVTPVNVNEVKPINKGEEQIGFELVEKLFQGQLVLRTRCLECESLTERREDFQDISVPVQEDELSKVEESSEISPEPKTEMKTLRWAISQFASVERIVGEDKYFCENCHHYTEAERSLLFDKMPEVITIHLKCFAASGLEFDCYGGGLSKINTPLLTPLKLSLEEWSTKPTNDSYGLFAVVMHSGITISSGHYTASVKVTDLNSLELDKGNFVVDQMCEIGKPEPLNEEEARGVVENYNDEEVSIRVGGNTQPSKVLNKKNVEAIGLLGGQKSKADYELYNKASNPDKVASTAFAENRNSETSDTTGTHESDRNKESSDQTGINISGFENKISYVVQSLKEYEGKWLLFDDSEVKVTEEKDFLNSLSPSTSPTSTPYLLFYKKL
# Chain of 3',5'-cyclic-AMP phosphodiesterase 4B (Homo sapiens) (Q07343 whole entry, looked up): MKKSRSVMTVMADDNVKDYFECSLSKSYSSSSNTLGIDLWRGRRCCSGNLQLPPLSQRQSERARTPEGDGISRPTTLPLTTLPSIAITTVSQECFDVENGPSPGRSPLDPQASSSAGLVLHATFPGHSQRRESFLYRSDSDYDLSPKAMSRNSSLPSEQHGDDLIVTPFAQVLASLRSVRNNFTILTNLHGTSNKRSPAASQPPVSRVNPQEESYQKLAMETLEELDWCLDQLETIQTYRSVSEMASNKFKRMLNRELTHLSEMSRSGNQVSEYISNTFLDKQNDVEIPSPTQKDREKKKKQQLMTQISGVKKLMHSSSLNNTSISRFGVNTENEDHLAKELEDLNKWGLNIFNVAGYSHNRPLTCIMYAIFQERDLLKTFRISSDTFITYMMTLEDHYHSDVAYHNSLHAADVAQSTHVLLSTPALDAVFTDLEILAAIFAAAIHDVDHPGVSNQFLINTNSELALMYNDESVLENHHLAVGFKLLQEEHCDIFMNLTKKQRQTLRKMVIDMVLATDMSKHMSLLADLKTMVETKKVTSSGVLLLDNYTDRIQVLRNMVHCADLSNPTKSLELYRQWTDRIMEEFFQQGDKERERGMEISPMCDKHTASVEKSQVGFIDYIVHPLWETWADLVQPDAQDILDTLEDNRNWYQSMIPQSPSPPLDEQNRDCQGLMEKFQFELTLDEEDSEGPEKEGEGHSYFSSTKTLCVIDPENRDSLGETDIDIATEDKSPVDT
# Chain of Lysosomal acid glucosylceramidase (Homo sapiens) (P04062 whole entry, looked up): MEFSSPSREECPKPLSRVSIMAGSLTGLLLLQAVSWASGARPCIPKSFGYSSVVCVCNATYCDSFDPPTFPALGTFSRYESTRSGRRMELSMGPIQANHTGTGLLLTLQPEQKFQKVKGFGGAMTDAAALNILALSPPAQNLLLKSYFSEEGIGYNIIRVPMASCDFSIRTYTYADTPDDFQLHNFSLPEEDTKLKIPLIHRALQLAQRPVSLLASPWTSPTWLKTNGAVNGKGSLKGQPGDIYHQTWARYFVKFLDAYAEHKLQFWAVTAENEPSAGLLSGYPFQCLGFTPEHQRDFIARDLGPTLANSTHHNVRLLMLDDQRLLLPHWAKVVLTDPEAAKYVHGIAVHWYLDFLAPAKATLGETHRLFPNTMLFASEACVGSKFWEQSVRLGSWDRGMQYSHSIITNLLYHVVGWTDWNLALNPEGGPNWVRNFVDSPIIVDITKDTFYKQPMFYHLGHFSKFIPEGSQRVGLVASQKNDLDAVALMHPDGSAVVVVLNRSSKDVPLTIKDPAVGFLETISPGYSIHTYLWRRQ
# Chain of Cytochrome P450 3A4 (Homo sapiens) (P08684 whole entry, looked up): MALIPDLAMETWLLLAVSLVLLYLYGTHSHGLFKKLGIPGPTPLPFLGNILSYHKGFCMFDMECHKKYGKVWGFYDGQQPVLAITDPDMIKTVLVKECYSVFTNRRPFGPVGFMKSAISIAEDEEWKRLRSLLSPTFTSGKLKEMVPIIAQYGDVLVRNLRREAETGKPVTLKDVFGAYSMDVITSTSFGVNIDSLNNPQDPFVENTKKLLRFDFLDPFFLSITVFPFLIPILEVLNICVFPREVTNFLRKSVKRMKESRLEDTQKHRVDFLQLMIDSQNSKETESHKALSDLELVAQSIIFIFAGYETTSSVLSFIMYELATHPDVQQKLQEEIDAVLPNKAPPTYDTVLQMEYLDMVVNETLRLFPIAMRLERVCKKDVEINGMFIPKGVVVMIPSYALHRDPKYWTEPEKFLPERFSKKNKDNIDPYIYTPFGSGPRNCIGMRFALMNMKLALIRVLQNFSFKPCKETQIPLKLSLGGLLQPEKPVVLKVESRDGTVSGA
# Chain of Cytochrome P450 2C19 (Homo sapiens) (P33261 whole entry, looked up): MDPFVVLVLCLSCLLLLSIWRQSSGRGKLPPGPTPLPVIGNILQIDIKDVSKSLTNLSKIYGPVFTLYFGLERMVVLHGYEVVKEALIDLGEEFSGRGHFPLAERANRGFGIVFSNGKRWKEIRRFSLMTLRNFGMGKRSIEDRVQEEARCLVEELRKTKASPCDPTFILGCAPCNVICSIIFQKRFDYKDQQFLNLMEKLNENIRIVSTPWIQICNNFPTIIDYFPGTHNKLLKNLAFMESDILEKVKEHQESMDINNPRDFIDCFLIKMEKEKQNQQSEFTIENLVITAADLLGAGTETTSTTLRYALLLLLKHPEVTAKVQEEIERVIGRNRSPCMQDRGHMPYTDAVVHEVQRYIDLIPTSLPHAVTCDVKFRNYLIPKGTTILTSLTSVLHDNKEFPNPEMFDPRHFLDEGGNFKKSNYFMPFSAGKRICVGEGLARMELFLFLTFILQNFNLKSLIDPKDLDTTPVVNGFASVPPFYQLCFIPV
SMILES,"activity change, negative = inhibition [1] [%]",Potency [2],"activity change, negative = inhibition [3] [%]","activity, negative = inhibition [4] [%]",Potency [5] [µM],Potency [6] [µM],Potency [7],Potency [8],Potency [9],Potency [10],Potency [11],Potency [12],Potency [13],Potency [14],outcome [15],activation [16] [%],Potency [17] [µM]
O=c1c(-c2cccs2)nc2cncnc2n1Cc1ccc(F)cc1,-19.2,2.51 µM (active),-15.7,-3.58,> 9.22,> 46,inactive,inactive,inactive,7.94 µM (active),inactive,inactive,inactive,inactive,inactive,–,–
Clc1ccccc1-c1nccc(NCc2ccccc2)n1,12.5,3.16 µM (active),10.7,-6.25,> 46,> 46,inactive,–,–,–,inactive,inactive,inactive,28.2 µM (active),inactive,–,–
O=c1c(CCc2ccccc2)nc2cnc(N3CCOCC3)nc2n1CCc1ccccc1,0.172,25.1 µM (active),6.88,-4.94,> 9.22,> 46,inactive,–,–,–,inactive,inactive,inactive,inactive,inactive,-4.33,–
CN(C)c1ncc2nc(-c3cccc(C#N)c3)c(=O)n(C)c2n1,–,–,5.54,-1.63,> 9.22,> 46,inactive,inactive,–,–,inactive,inactive,inactive,inactive,inactive,–,> 11.4
O=c1c(-c2cc(F)cc(F)c2)nc2cnc(N3CCNCC3)nc2n1Cc1ccc(F)cc1,–,–,–,–,> 9.22,> 46,inactive,inactive,–,–,inactive,inactive,inactive,–,inactive,–,> 11.4
Cc1noc(C)c1-c1nccc(N2CCN(C)CC2)n1,16,2 µM (active),-10.9,11.7,> 46,> 46,inactive,inactive,–,–,inactive,inactive,inactive,inactive,inactive,–,–
O=c1c(-c2ccc(Cl)cc2)nc2cnc(N3CCNCC3)nc2n1CCc1ccccc1,–,–,–,–,> 9.22,> 46,–,inactive,inactive,–,inactive,inactive,inactive,–,inactive,–,> 11.4
